Screens (PubChem BioAssay)
Compounds with a hit are over-represented: about 6.9% of the library has one in this group of screens.
MPTP inh – mitochondrial permeability transition pore inhibitors, primary screen, biochemical, isolated mouse mitochondria, absorbance. Ca2+ swelling absorbance, 30 min. inhibition, % at 10 µM. AID 602449, 2012. 1.4% of 360,000 active;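 active = inhibition of 50% or more, scaled per plate between neutral and stimulator controls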;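 note: 0% = DMSO wells given calcium and 100% = 1 mM EGTA wells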
Mdm2-MdmX inh – inhibitors of human Mdm2-MdmX association, primary screen, cell-based, luminescence, split luciferase, SaOS-2, uHTS. inhibition, % at 8 µM. SaOS-2 split-luciferase Mdm2/MdmX complementation. 3% of 330,000 active. Protein Mdm4 (Homo sapiens) + E3 ubiquitin-protein ligase Mdm2 (Homo sapiens), …;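 active = inhibition of at least 50% at 8 µM in the primary screen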
Target sequence (O15151 whole entry, looked up): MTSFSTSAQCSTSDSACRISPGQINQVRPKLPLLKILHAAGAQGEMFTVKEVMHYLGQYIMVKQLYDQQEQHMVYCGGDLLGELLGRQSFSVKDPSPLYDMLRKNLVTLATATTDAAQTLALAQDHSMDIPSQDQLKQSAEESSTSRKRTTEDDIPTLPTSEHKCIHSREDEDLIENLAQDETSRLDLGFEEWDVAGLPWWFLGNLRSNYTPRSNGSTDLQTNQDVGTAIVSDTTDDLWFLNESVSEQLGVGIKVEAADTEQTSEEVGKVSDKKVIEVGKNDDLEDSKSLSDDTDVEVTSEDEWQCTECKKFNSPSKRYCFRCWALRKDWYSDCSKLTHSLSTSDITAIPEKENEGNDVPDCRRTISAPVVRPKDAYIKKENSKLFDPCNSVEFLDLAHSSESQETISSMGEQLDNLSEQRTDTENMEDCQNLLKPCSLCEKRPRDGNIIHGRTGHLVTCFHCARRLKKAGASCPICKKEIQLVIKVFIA
Target sequence (Q00987 whole entry, looked up): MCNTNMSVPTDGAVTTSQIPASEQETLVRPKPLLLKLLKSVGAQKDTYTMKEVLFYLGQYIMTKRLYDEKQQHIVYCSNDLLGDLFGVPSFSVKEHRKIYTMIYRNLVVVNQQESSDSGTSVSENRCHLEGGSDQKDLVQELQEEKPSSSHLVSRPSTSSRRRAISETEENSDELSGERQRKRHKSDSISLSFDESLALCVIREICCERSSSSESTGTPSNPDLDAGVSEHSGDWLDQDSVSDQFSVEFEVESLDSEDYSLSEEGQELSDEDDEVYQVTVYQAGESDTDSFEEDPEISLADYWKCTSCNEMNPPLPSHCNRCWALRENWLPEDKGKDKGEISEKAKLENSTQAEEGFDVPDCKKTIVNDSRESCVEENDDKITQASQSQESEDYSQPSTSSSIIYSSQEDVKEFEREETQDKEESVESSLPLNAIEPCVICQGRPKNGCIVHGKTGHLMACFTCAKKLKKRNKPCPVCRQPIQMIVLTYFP
SKKanGAS inh – S. pyogenes SKKanGAS growth inhibitors in kanamycin, primary screen, streptokinase expression inhibitor project, SKKanGAS strain, BacTiter-Glo luminescence | 6 h | inhibition, % at 7.5 µM | 1.3% of 300,000 active | AID 1662, 2009;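 active = mean replicate score, as percent of positive control median, at least 50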;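 note: strain carries kanamycin resistance gene driven by streptokinase promoter and grows in 40 µg/ml kanamycin; loss of luminescence reflects streptokinase promoter inhibition or plain growth inhibition; 0% = median of DMSO wells and 100% = positive control at its reference dose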
GRIN3A LBD mod – binders of NR3A ligand-binding domain, primary screen, biophysical, differential scanning fluorimetry, uHTS | 2.5% of 340,000 active | AID 1259313, 2017 | Tm shift relative to glycine control, % at 25 µM | Glutamate receptor ionotropic, NMDA 3A (GRIN3A) ligand-binding domain | NR3A LBD differential scanning fluorimetry, Tm shift; 0% = protein alone, 100% = glycine-bound protein;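 active = melting temperature shift of at least 10% of the positive control shift, at one fixed dose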
CSC inhib – cancer stem cell viability inhibitors, primary screen, luminescence; cancer stem cell-like cells viability; inhibition, % at 7.5 µM; 1.1% of 300,000 active; in the data active = inhibition above about 75%; tested in HMLE shEcad cells
Beta apoptosis – inhibitors of cytokine-induced beta cell apoptosis, primary screen, luminescence | INS-1E cytokine-induced death, ATP luminescence, 48 h; percent of positive-control rescue, neutral wells zero | protection from apoptosis, % (no concentration beside the values) | 0.8% of 300,000 active | AID 435005, 2010;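 active = Every replicate reaches about 75%, or at least half do and their mean reaches it too, limit read from the data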;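 note: 0% = cytokine-treated negative control wells and 100% = positive control rescue; higher means more ATP so stronger rescue from cytokine killing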
An asterisk follows results filed as active; / = not tested or not shown.

SMILES	MPTP inh	Mdm2-MdmX inh	SKKanGAS inh	GRIN3A LBD mod	CSC inhib	Beta apoptosis
CSc1cccc(NS(=O)(=O)c2ccccc2)c1	-1	-3	0	20*	-6	2
CCCc1cc(-c2n[nH]c(C)c2-c2ccc(C(=O)OCC)o2)c(O)cc1O	1	-2	1	35*	61	1
O=C(N[C@H](C(=O)O)c1ccccc1)C1CCC(Cn2cnc3ccccc3c2=O)CC1 (some centres not stated)	-1	22	-2	-1	-6	-6
CNS(=O)(=O)c1cccc(C(=O)OCC(=O)N2c3ccccc3CC2C)c1 (configuration not stated)	-2	16	-1	14*	-6	3
COC(=O)c1cc(C(=O)NCc2ccc3c(c2)OCO3)cc([N+](=O)[O-])c1	2	12	2	0	-7	-5
O=C1C=C(c2ccc3[nH]ccc3c2)C[C@@H](c2ccc(F)cc2)C1	0	8	/	21*	7	-2
CCOCCCNC(=O)C1(O)c2cc(Br)ccc2NC(=O)N1c1ccc(CC)cc1 (configuration not stated)	-1	17	-2	18*	-23	-1
Cc1cccc(N/C=C/c2onc(C)c2[N+](=O)[O-])c1	14	-74	-3	-2	-5	7
COc1ccc(-c2nc(N=Nc3ccc(O)cc3)n[nH]2)cc1	-2	-17	4	13*	1	5
O=C(O)C(c1ccccc1)N1C(=O)/C(=C\c2ccc(-c3ccccc3Cl)o2)SC1=S (configuration not stated)	2	0	102*	31*	/	/
O=C(/C=C/c1ccc(F)cc1)NC(=S)NNC(=O)c1cnccn1	-2	50	109*	-2	52	70*
O=c1cc(O)c2c(=O)n(-c3ccccc3)c3c(c2o1)CCCCCC3	-2	8	56*	-3	-10	-1
O=C(COC(=O)c1ccccc1Cc1ccccc1)Nc1ccc(SC(F)F)cc1	5	/	30	19*	37	0
Cc1ccc(C(=O)Nc2ccc(C(=O)N/N=C/c3c[nH]c4ccccc34)cc2)cc1	0	-23	10	31*	50	18
N#Cc1ccccc1OCC(=O)NC(=O)NC1CCS(=O)(=O)C1 (configuration not stated)	-1	20	/	1	/	-2
Cc1[nH]c2ccccc2c1/C=N/NC(=O)c1ccc(N)cc1	1	-3	-3	11*	-7	-6
NCCCn1c(C(=O)c2cc(Cl)c(N)c(Cl)c2)c2ccc(C(F)(F)F)cc2[n+]1[O-]	1	40	-2	4	-10	2
Cc1ccc(C(=O)NCc2ccccn2)cc1Cl	0	-18	15	-4	-4	-3
O=C(Nc1ccsn1)c1ccc(Cl)cc1Cl	-1	-64	-1	10*	-21	-2
CS(=O)(=O)NCc1ccccc1Br	/	12	/	/	-16	1
CN(C)S(=O)(=O)c1cccc(NC(=O)c2cccc(N3C(=O)CCC3=O)c2)c1	-3	21	/	-3	/	/
COc1cccc(C(=O)Nc2ccc(-c3nc4ccccc4o3)c(O)c2)c1	5	10	28	34*	22	10
O=C(O)CCCCCN1C(=O)/C(=C/c2cn(-c3ccccc3)nc2-c2cccs2)SC1=S	9	/	/	20*	/	/
C[C@@]12C(=O)Nc3ccc(F)cc3C(=O)N1[C@H]1c3ccccc3OC[C@@H]1[C@@H]2c1ccccc1	0	-11	/	-8	21	3
COc1ccc(NS(=O)(=O)c2cc(NC(=O)c3nc4nc(C)cc(C)n4n3)ccc2C)cc1	-1	7	/	12*	4	-2
SMILES	MPTP inh	Mdm2-MdmX inh	SKKanGAS inh	GRIN3A LBD mod	CSC inhib	Beta apoptosis
NC1=NC[C@H](Cc2ccc(O)cc2)N1CC1CCCCC1	0	5	6	5	8	3
O=C(O)c1ccc(Sc2nnc3ccccn23)c([N+](=O)[O-])c1	0	6	0	0	-7	-7
O=[N+]([O-])c1ccc(NN=Cc2cccc3ccccc23)nc1	7	/	/	29*	/	/
Cc1cccc(NC(=O)CCc2ccccc2)c1C	0	5	2	1	-2	-10
CCSc1nc2sc3c(c2c(=O)n1-c1ccccc1)CCN(C(C)C)C3	0	14	7	1	27	2
COc1cccc2sc3ccc(C#Cc4ccc(N)cc4)cc3c(=O)c12	-1	-86	76*	-7	21	2
Cc1ccc(-n2ncc3c(SCC(N)=O)ncnc32)cc1C	0	-11	-2	4	/	/
CCCCNC(=O)C(CC)(ONc1ccccc1C(F)(F)F)c1ccccc1 (configuration not stated)	2	28	/	-5	38	-13
COc1ccccc1N1CCN(Cc2c[nH]c3ccccc23)CC1	4	11	0	-1	5	/
CC(C)(C)c1ccc(OCCCC(=O)NC2=NCCS2)cc1	-1	22	62*	1	16	-8
COc1ccc(C(=O)CCC(=O)N2CCN(c3cc(C)ccc3C)CC2)cc1	0	23	-16	-1	19	-7
CN1CN=C(NS(=O)(=O)c2ccc([N+](=O)[O-])cc2)NC1	0	20	3	1	1	-3
Cc1cc(NC(=O)CSc2nc(=O)cc(N)n2-c2ccc(Cl)cc2)no1	1	-11	-3	0	-8	-5
O=C(COc1ccccc1[N+](=O)[O-])NCCC1=CCCCC1	1	11	-3	11*	-4	-1
CCCc1ccc(OCc2nc(-c3ccc(NC(=O)c4cccs4)cc3)no2)cc1	2	36	-8	9	5	3
Cc1nc(C)c(-c2csc(Nc3ccc(F)cc3)n2)s1	1	-69	3	15*	31	-4
COC(=O)c1cnn(-c2ccc(C)c(C)c2)c1-n1cccc1	0	5	-2	11*	/	3
O=C(NC(=S)NNC(=O)c1cnccn1)c1ccc(F)cc1	1	45	29	-3	61	79*
C=C(C)C(O)Cc1c(OC)ccc(C(=O)/C=C/c2ccc(O)cc2)c1O (configuration not stated)	2	40	/	25*	/	/
Fc1ccc(-c2cc(-c3nnc4n3CCCCC4)c3ccccc3n2)cc1	0	3	2	1	-8	97*
